rCAG RNA binder: binds r(CAG) RNA repeats | inhibition, % at 3 µM | r(CAG) RNA repeat, TO-PRO-1 dye displacement fluorescence | actives 1.3% (n = 370,000);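 active = inhibition above the plate cutoff, the mean of all test compounds on that plate plus 3 SD, cut at about 35% in these data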;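 note: higher means more dye released from RNA so lower well fluorescence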
Rtt109 HAT inh: blocks Candida albicans Rtt109/Vps75 acetyltransferase activity. inhibition, % at 34.9 µM. actives 0.16% (n = 330,000). AID 540336. purified Rtt109/Vps75, ThioGlo CoA-SH fluorescence, 4 h;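 active = inhibition of at least 50% in every replicate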
LANA-H2B inh: blocks KSHV LANA binding to histone H2A/H2B | cell-free LANA-H2A/H2B peptide, fluorescence polarization | actives 0.6% (n = 320,000) | AID 2629 | inhibition, % (concentration not given with the values); in the data active = inhibition mostly above about 10%, no sharp cut-off; inactive = mostly below about 6.7%
PRMT1 inh: blocks human protein arginine methyltransferase 1 | actives 1.3% (n = 370,000) | Q99873 | recombinant PRMT1, activity-based probe fluorescence polarization | inhibition, % at 2.79 µM;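 active = inhibition above about 21% made by adding two undisclosed values, limit read from the data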
ALR H2O2 inh: blocks human ALR sulfhydryl oxidase activity; purified ALR, DTT oxidation, H2O2 HRP-luminol luminescence; inhibition, % (test concentration not listed); AID 485317; actives 3.8% (n = 290,000); P55789;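 active = mean replicate inhibition above about 79%, with every replicate also reaching it, limit read from the data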
Target sequence (P55789 whole entry, looked up): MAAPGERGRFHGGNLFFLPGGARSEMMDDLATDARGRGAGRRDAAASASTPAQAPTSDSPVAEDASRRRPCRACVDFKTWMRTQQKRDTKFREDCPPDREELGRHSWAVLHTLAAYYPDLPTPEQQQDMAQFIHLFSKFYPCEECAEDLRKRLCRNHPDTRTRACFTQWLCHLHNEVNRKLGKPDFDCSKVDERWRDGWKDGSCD
ABHD5-PLIN5 inh: inhibitors of human ABHD5-perilipin-5 interaction; Split G. princeps luciferase complementation, luminescence, 4 h; actives 0.78% (n = 360,000); Q00G26+Q8WTS1; inhibition, % at 4 µM; AID 602281;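 active = inhibition above the mean inhibition across every tested compound plus 3 SD, cut at about 22% in these data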
Hits are given with their value; – = inactive; · = not tested or not shown. An excerpt weighted towards active compounds, which were near 5.9% of everything screened.

SMILES	rCAG RNA binder	Rtt109 HAT inh	LANA-H2B inh	PRMT1 inh	ALR H2O2 inh	ABHD5-PLIN5 inh
COCCCNC(=S)N/N=C/c1ccc2ccccc2c1	–	–	–	–	–	–
CCOC(=O)c1c(NC(=O)CSc2nc3ccccc3o2)sc(C)c1C	–	–	–	–	–	–
COc1ccc(-c2cc3nnc(-c4ccccc4)nc3s2)cc1	–	–	–	–	94	–
O=C(CSc1nnc(-c2ccccc2Br)o1)N1CCOCC1	–	–	20	–	·	–
c1ccc2c(CCNc3ncnc4nc[nH]c34)c[nH]c2c1	–	–	–	–	98	–
Cc1cc(=O)[nH]c(N/N=C/c2ccc(O)c(O)c2)n1	–	–	–	–	99.4	–
CCOC(=O)[C@H]1O[C@@H]1C(=O)N[C@@H](CC(C)C)C(=O)NCCC(C)C	·	–	–	·	86.5	–
Cn1c(N2CCOCC2)c(/C=N/O)c2ccccc21	–	–	–	–	–	–
CN(Cc1ccco1)C(=O)C(Cc1ccccc1)NS(=O)(=O)c1ccc2c(c1)CCC(=O)N2 (stereo not given)	–	–	–	–	78.3	–
CC(CCc1ccccc1)NC(=O)CN1CCN(Cc2ccccc2)C1=O (stereo not given)	–	–	–	–	–	–
CC(=O)N1CCc2c(sc(NC(=O)CCS(=O)(=O)c3ccccc3)c2C(N)=O)C1	–	–	33	–	–	–
Cc1ccc(NC(=O)CSc2ncnc3ccccc23)cc1S(=O)(=O)N1CCCCC1	–	–	–	23	–	–
Cc1cccc(OCC(=O)Nc2ccc(C(=O)Nc3ccccc3C(=O)O)cc2)c1C	41	–	–	–	–	–
Oc1ccccc1N=Cc1sc2ccccc2c1Cl	–	–	–	–	–	–
CN1OC[C@@H]2CN[C@H](c3ccc(-n4ccnc4)cc3)C[C@@H]21	–	·	·	–	·	·
Cc1ccc(-c2cc(C(=O)O)c3sc(N4CCCCC4)nc3n2)cc1	–	–	–	–	98	–
CC(C)(C)N1Cc2nnn(Cc3ccccc3)c2-c2cc(N3CCCCC3)ccc2S1(=O)=O	–	·	·	–	·	·
CCN1CCN(CCCNC(=O)CS(=O)(=O)Cc2nc(-c3cccc(OC)c3)oc2C)CC1	–	–	–	–	90	–
N/C(=N\OC(=O)Cc1ccc([N+](=O)[O-])cc1)c1ccc([N+](=O)[O-])cc1	–	–	–	–	97.3	–
O=C(NCc1n[nH]c(=O)c2ccccc12)C1CC(=O)N(c2ccc(Cl)cc2)C1 (stereo not given)	–	–	–	–	–	–
OC(C#CCCN1CCCCC1)(c1ccccc1)c1ccccc1	–	–	–	–	–	–
Cc1ccc(C(=O)NCc2ccc3c(c2)OCO3)c(Cl)c1	–	·	·	–	·	–
CCN(CC)CCCn1c2c(c(SCC(=O)Nc3cccc(C(C)=O)c3)nc1=O)CCC2	–	–	–	–	99	–
Cc1nn(C(C)C(=O)NC2C(=O)N3C(C(=O)O)=C(CSc4nnnn4C)CSC23)cc1Cl (stereo not given)	–	–	–	24.0	–	–
CCOC(=O)C(=O)NNc1ccc(Cl)cc1	–	–	–	–	100.3	–
SMILES	rCAG RNA binder	Rtt109 HAT inh	LANA-H2B inh	PRMT1 inh	ALR H2O2 inh	ABHD5-PLIN5 inh
CN(C)c1cccc(C(=O)NNC(=S)NC2CC3CCC2C3)c1 (stereo not given)	–	–	–	–	85	–
Cc1ccc(O)c(N=Cc2sc3ccccc3c2Cl)c1	–	–	–	–	–	–
CCCCCCCN(C(=O)CCl)c1ccccc1C	–	–	–	46.8	–	–
COc1ccccc1NC(=O)c1ccc(NC(=O)COC(=O)C2CC2C)cc1 (stereo not given)	–	–	19	–	–	–
COc1cc(/C=C2\SC(=O)N(Cc3ccc(F)cc3)C2=O)cc([N+](=O)[O-])c1O	–	–	·	–	·	–
Cc1cccc(-c2cnn(-c3cccc([N+](=O)[O-])c3)c2N)c1	–	–	–	–	92	–
N#Cc1c(N)nc2c(c1-c1cccnc1)CCCCC2	–	–	–	–	–	–
C=CC[C@H](CC(=O)N[C@H](CO)Cc1ccccc1)C(=O)N[C@@H](COC(=O)[C@@H](CC=C)CC(=O)OC(C)(C)C)Cc1c[nH]c2ccccc12	–	–	18.7	–	–	–
